Among the data in PubChem BioAssay (EPA / NIEHS) are outcome and AC50 values, retold here.

A word on the AC50: it is the concentration at which the activity in the assay is half-maximal.

A short description of assay [1]: TOX21_p53_BLA_p5_viability: Viability Assessment in the Tox21 HCT-116 p53 Agonism Beta-lactamase Assay, Phase 5 (AID 2283600). In outline:
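ATP luminescence (CellTiter-Glo, 30 min, RT) served as the viability read-out, with loss of signal indicating cytotoxicity. Compounds in DMSO were pinned at a 217-fold dilution onto 4000 cells/well and incubated 16 h, 37C.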

In assay [2] the target is Cellular tumor antigen p53 (Homo sapiens) (UniProt P04637). The assay can be described thus: TOX21_p53_BLA_p4_ratio: Tox21 HCT-116 p53 Agonism Beta-lactamase Assay, Ratio, Phase 4 (AID 2283601). In outline: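 Signal is the blue/green (460nm/530nm) ratio of cleaved versus uncleaved CCF4-AM substrate, read after 2 h substrate loading. Cells were HCT116 carrying the p53-responsive beta-lactamase reporter, dosed 16 h at 37C, 5% CO2; CellTiter-Glo measured in parallel.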

The nature of assay [3]: Tanguay_ZF_120hpf_MORT_legacy: (Legacy) Oregon State University Tanguay Lab 120 Hour Post-fertilization zebrafish Assay for Mortality (AID 2283633). The method in brief: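 Brightfield scoring of embryo death (binary) at 24 and 120 hpf; static exposure 6–120 hpf, 28C, sealed and foil-covered. Pronase-dechorionated 5D wild-type larvae, single embryo per well. DMSO 0.64% v/v; trimethyltin chloride 5uM positive control.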

Assay [4] can be described thus: Tanguay_ZF_120hpf_YSE_legacy: (Legacy) Oregon State University Tanguay Lab 120 Hour Post-fertilization zebrafish Assay for Yolk Sac Edema (AID 2283634). In outline:
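Binary brightfield scoring of yolk sac edema at 120 hpf; DMSO baseline, gain-of-signal fitting. Dechorionated 5D larvae, one per well, static exposure 6–120 hpf, 28C, 0.64% DMSO. Dead embryos not scored.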

A short description of assay [5]: Tanguay_ZF_120hpf_AXIS_legacy: (Legacy) Oregon State University Tanguay Lab 120 Hour Post-fertilization zebrafish Assay for Body Axis Malformation (AID 2283635).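 As to AC50: potency for an increased fraction of larvae scored with body axis malformation.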 The method in brief:
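Embryos: 5D wild-type, pronase-dechorionated 4 hpf; static exposure 6–120 hpf, 28C, sealed, dark, 1 embryo/well, 0.64% DMSO. 120 hpf axis malformation scored present/absent; dead embryos excluded. Analysed as gain of signal vs DMSO.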

The nature of assay [6]: Tanguay_ZF_120hpf_EYE_legacy: (Legacy) Oregon State University Tanguay Lab 120 Hour Post-fertilization zebrafish Assay for Eye Malformation (AID 2283636).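 Also: binary presence or absence of eye malformation scored by brightfield in 120 hpf larvae.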 The method in brief:
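Binary brightfield scoring of eye defects at 120 hpf after static exposure from 6 hpf of single pronase-dechorionated wild-type embryos (28C, 0.64% DMSO). Non-mortality endpoints omitted where embryos died; fit vs DMSO.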

Assay [7] can be described thus: Tanguay_ZF_120hpf_SNOU_legacy: (Legacy) Oregon State University Tanguay Lab 120 Hour Post-fertilization zebrafish Assay for Snout Malformation (AID 2283637). In outline:
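Binary snout-malformation call at 120 hpf in wild-type 5D embryos, chorion removed by pronase, under static exposure from 6 hpf at 28C (0.64% DMSO). Embryos dying by 24 or 120 hpf excluded.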

Assay [8] is described as follows: Tanguay_ZF_120hpf_JAW_legacy: (Legacy) Oregon State University Tanguay Lab 120 Hour Post-fertilization zebrafish Assay for Jaw Malformation (AID 2283638). In outline: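 Binary jaw-malformation calls at 120 hpf by brightfield imaging; DMSO (0.64% v/v) = baseline. Embryos: 5D wild-type, pronase-dechorionated, one per well from 6 hpf, static exposure, 28C, sealed, dark.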

Assay [9] in a line: Tanguay_ZF_120hpf_OTIC_legacy: (Legacy) Oregon State University Tanguay Lab 120 Hour Post-fertilization zebrafish Assay for Otic Vesicle Malformation (AID 2283639). In outline: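 Wild-type zebrafish larvae, whole-embryo exposure from early stage to 120 hpf at 28C. Binary brightfield scoring of otic vesicle morphology, fitted in the positive direction against the DMSO baseline.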

A short description of assay [10]: Tanguay_ZF_120hpf_PE_legacy: (Legacy) Oregon State University Tanguay Lab 120 Hour Post-fertilization zebrafish Assay for Pericardial Edema (AID 2283640). In outline: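 Static waterborne exposure, 5D wild-type embryos, 28C, to 120 hpf; final DMSO 0.64% (vol/vol). Binary PE call at 120 hpf by brightfield; fitted upward vs DMSO baseline. 5uM trimethyltin chloride as positive control.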

A short description of assay [11]: Tanguay_ZF_120hpf_BRAI_legacy: (Legacy) Oregon State University Tanguay Lab 120 Hour Post-fertilization zebrafish Assay for Brain Malformation (AID 2283641). The method in brief: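 Read-out: binary brain morphology call at 120 hpf (brightfield), fitted in gain-of-signal direction vs DMSO. Wild-type Tropical 5D embryos, static exposure, 28C, 0.64% DMSO final; 5uM trimethyltin chloride as positive control.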

Assay [12] can be described thus: Tanguay_ZF_120hpf_SOMI_legacy: (Legacy) Oregon State University Tanguay Lab 120 Hour Post-fertilization zebrafish Assay for Somite Malformation (AID 2283647). In outline: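 Binary brightfield scoring of somite defects at 120 hpf in 5D wild-type larvae; one dechorionated embryo per well, static exposure from 6 hpf, 28C, sealed and dark. Final DMSO 0.64%; trimethyltin chloride 5uM positive control.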

A short description of assay [13]: Tanguay_ZF_120hpf_PFIN_legacy: (Legacy) Oregon State University Tanguay Lab 120 Hour Post-fertilization zebrafish Assay for Pectoral Fin Malformation (AID 2283648).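 Also: each larva judged yes or no for fin defect by brightfield with dead larvae skipped.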 In outline: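 Pectoral fin malformation was recorded as a binary endpoint at 120 hpf in wild-type Tropical 5D larvae, which had been dechorionated and exposed statically from 6 hpf at 28C in 0.64% DMSO. Dead embryos were excluded.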

Assay [14] can be described thus: Tanguay_ZF_120hpf_CFIN_legacy: (Legacy) Oregon State University Tanguay Lab 120 Hour Post-fertilization zebrafish Assay for Caudal Fin Malformation (AID 2283649). The method in brief:
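Dechorionated 5D wild-type zebrafish, static exposure 6–120 hpf, 28C, sealed and dark, 0.64% v/v DMSO final. Binary fin-malformation call at 120 hpf, brightfield; gain of signal vs DMSO baseline.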

Assay [15] in a line: Tanguay_ZF_120hpf_PIG_legacy: (Legacy) Oregon State University Tanguay Lab 120 Hour Post-fertilization zebrafish Assay for Pigmentation Malformation (AID 2283650). In outline: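 Pigment malformation recorded as a binary call at 120 hpf in zebrafish (Tropical 5D) exposed singly from 6 hpf after pronase dechorionation. Static, sealed, 28C exposure, 0.64% DMSO; mortality excludes scoring; positive-direction fit against DMSO.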

Read-out in assay [16]: kallikrein-3 (KLK3), KLK3 (gene 354)
Put plainly: LTEA_HepaRG_KLK3: Life Technologies and Expression Analysis (LTEA) Assay for kallikrein-3 (KLK3) using HepaRG (AID 2283652; active = hit-call score of the fitted dose curve at least 0.9, where 1 is the maximum; inactive = score below 0.9). The conditions noted are these: mRNA level, 48 h; actives raise or lower the signal. The method in brief:
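KLK3 transcript levels were measured by TaqMan qRT-PCR with normalisation to three housekeeping genes. HepaRG cultures received chemicals for 48 h at up to 100 uM (half-log, 8 points, 0.5% DMSO vehicle), fitted in both directions against DMSO.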

Read-out in assay [17]: solute carrier (SLC22A6), SLC22A6 (gene 9356)
Put plainly: LTEA_HepaRG_SLC22A6: Life Technologies and Expression Analysis (LTEA) Assay for solute carrier (SLC22A6) using HepaRG (AID 2283653; active = hit-call score of the fitted dose curve at least 0.9, where 1 is the maximum; inactive = score below 0.9). To be noted: mRNA level, 48 h; actives raise or lower the signal. In outline:
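HepaRG, human liver line; 48 h chemical exposure; 8-pt half-log series from 100 uM in 0.5% DMSO, duplicate wells. Readout: TaqMan qRT-PCR of SLC22A6 mRNA, housekeeping-normalised; bidirectional curve fit vs DMSO baseline.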

Assay [18] in a line: Tanguay_ZF_120hpf_SWIM_legacy: (Legacy) Oregon State University Tanguay Lab 120 Hour Post-fertilization zebrafish Assay for Swim Bladder Malformation (AID 2283654).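 Also: swim bladder malformation in each larva scored yes or no under brightfield.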 The method in brief:
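Scoring is binary for swim bladder defects at 120 hpf, by brightfield inspection of zebrafish larvae. Embryos were exposed singly from 6 hpf after pronase dechorionation, at 28C with 0.64% DMSO; mortality excluded scoring.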

Assay [19] is described as follows: Tanguay_ZF_120hpf_CIRC_legacy: (Legacy) Oregon State University Tanguay Lab 120 Hour Post-fertilization zebrafish Assay for Circulatory Malformation (AID 2283651). In outline:
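Binary circulatory-malformation call at 120 hpf via brightfield imaging, relative to DMSO controls. Embryos (5D strain, chorion removed) received static, light-shielded exposure at 28C.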

The nature of assay [20]: Tanguay_ZF_120hpf_TRUN_legacy: (Legacy) Oregon State University Tanguay Lab 120 Hour Post-fertilization zebrafish Assay for Truncated Body (AID 2283655). In outline:
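Whole-embryo zebrafish screen: dechorionated 5D embryos, static exposure 6–120 hpf, 28C, sealed foil-covered plates, 0.64% DMSO. Binary truncation call; gain of signal versus DMSO baseline.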

Results filed as inconclusive are left out. The source holds several records for some structures; these can differ, active in one and inactive in another. Active and inactive are the calls of the source. The calls were made as follows, unless noted: active = hit-call score of the fitted dose curve at least 0.9, where 1 is the maximum; inconclusive = response in the unintended direction; inactive = score below 0.9.

Cellular tumor antigen p53 (Homo sapiens), sequence (P04637 whole entry, looked up): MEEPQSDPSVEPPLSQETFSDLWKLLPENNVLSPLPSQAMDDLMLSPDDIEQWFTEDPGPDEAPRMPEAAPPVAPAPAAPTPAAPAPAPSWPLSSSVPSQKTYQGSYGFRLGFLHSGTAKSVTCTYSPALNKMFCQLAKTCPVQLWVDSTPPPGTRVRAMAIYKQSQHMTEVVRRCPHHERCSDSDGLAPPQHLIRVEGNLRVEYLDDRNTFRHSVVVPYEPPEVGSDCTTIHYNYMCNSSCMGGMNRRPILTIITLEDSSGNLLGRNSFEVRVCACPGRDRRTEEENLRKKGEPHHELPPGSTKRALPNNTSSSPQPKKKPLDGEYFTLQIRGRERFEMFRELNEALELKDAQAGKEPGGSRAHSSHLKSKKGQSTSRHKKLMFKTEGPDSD

Regarding `OC(c1ccc(Cl)cc1)(c1cncnc1)c1ccccc1Cl` (stereo unspecified), the compound was called inactive in assay [1], in [3], in [4], in assay [5], in [6] and in [7]. Moreover, the compound was classed as inactive in assay [8], in assay [9], in assay [10], in assay [11], in assay [12] and in assay [13]. Besides, the compound was classed as inactive in assay [14], in assay [15], in assay [16], in assay [17] and in assay [18]. In addition, in [2], the AC50 was 63 µM (active).
As to `COc1nc(C)nc(NC(=O)NS(=O)(=O)c2ccccc2Cl)n1`, the compound was called inactive in [1] and in [2].
Regarding `CON(C)C(=O)Nc1ccc(Cl)c(Cl)c1`, the result in assay [1], in assay [2], in [3], in [4], in assay [5] and in assay [6] was inactive. Moreover, the result in assay [7], in assay [8], in assay [9], in [10], in [12] and in assay [13] was inactive. Also, the outcome in [14], in assay [15], in [19], in assay [18] and in assay [20] was inactive.
Take `C=CCC1=C(C)C(OC(=O)C2C(C=C(C)C)C2(C)C)CC1=O` (stereo unspecified): the result in assay [1], in assay [2], in assay [3], in assay [4], in [5] and in assay [6] was inactive. The result in [7], in assay [8], in [9], in [10], in assay [12] and in [13] was inactive. Also, the call in assay [14], in assay [15], in [19], in assay [18] and in assay [20] was inactive.
Turning to `CS/C(C)=N/OC(=O)N(C)SN(C)C(=O)O/N=C(\C)SC`, the result in [1], in [2], in assay [3], in assay [4], in assay [6] and in assay [7] was inactive. The compound was classed as inactive in assay [8], in assay [9], in [10], in assay [14], in [15] and in assay [18]. For the same compound, the outcome in assay [20] was inactive. Moreover, in assay [5], the concentration at half-maximal activity (AC50) is 24.4 µM (active).
On to `Cc1cc(Cl)ccc1OCC(=O)O`, for which the outcome in [1], in assay [2], in assay [3], in assay [4], in assay [5] and in [6] was inactive. Besides, the outcome in [7], in assay [8], in [9], in assay [10], in assay [11] and in assay [12] was inactive. For the same compound, the compound was called inactive in assay [13], in [14], in assay [15], in assay [18] and in assay [20].
For `CCNc1nc(Cl)nc(NCC)n1`, the compound was called inactive in assay [1], in [2], in [3], in [4], in [5] and in assay [6]. Further, the result in assay [7], in assay [8], in [9], in assay [10], in assay [12] and in [13] was inactive. The outcome in assay [14], in assay [19], in assay [18] and in assay [20] was inactive.
